Molecules are shown by their SMILES. Calls of active or inactive are those of the source.

In assay [1] the test system is XIP peptide (Xip251-270) binding. The experiment in a line: small-molecule binders of XIP peptide, primary screen, biochemical, small-molecule microarray, fluorescence 635/667 nm, 0.1 µg/mL protein (AID 1182). The settings on record: fluorescent protein binding, 635 nm, higher = more signal, called active from +8 up or from −8 down.
Another assay has as its system XIP peptide (Xip251-270). The experiment in a line: small-molecule binders of XIP peptide, primary screen, biochemical, small-molecule microarray, fluorescence 635/667 nm, 0.5 µg/mL protein (AID 1183). The settings on record: small-molecule microarray binding, fluorescence 635 nm; higher = more signal.
A short description of assay [2]: Plasmodium falciparum growth inhibition, primary screen, strain 3D7, DAPI fluorescence, 100 nL (AID 1184).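 Further: parasites grown inside human red blood cells in medium with human serum.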 The settings on record: P. falciparum 3D7 growth, 3 d, higher = more signal.
Assay [3] addresses Homeobox protein Hox-A13 (Mus musculus) (UniProt Q62424). Put plainly: inhibitors of HoxA13-DNA binding, primary screen, biochemical, fluorescence polarization, labeled oligonucleotide (AID 1185). The settings on record: 15 min, higher = more signal, called active from +8 up or from −8 down. On the technique in general: In fluorescence polarisation assays a small probe gives low polarisation when free and higher when bound to something large.

Sequence of Homeobox protein Hox-A13 (Mus musculus) (Q62424 whole entry, looked up): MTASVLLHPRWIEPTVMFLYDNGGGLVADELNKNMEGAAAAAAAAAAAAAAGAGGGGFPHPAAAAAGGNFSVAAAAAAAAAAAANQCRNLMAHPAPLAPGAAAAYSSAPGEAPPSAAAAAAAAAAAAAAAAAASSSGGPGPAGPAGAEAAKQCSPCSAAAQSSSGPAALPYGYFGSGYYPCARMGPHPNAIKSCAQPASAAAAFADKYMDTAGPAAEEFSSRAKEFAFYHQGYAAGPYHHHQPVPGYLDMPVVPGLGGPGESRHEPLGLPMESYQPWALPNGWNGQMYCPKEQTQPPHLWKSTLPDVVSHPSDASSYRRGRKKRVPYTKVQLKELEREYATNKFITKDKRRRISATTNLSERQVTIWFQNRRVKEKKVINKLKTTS

As to `CCO[C@H](c1cc(OC)cc([N+](=O)[O-])c1OC)[C@H](C)[C@@H](OC)[C@H](C)C=CCC(=O)OC`, the composite z-score in assay [1] was 0.72 (inactive); in the assay on XIP peptide (Xip251-270) it was 0.0025. Besides, the values for the z-score in assay [2] and in assay [3] were -0.119 and -0.256 (inactive), respectively.

As to `C#CCCCON=C1[C@H]2CCn3c(=O)n([C@@H](CC)c4ccccc4)c(=O)n3[C@H]2[C@H](O)[C@@H]2O[C@H]12`, the composite z-score was 0.967 (inactive) in assay [1] and -0.226 with XIP peptide (Xip251-270). Besides, the z-score was -0.9 in assay [2] and -3.68 (inactive) in assay [3].

For `CC[C@@H](c1ccccc1)n1c(=O)n2n(c1=O)[C@H]1[C@H](O)[C@@H]3O[C@@H]3C(=NOCc3ccccc3)[C@H]1CC2`, the composite z-score in assay [1] was 0.265 (inactive); with XIP peptide (Xip251-270) it was 0.539. Moreover, the z-score in assay [2] is -1.81; in assay [3] it was -4.2 (inactive).

For `O=C(NN=C1C[C@@H](O)[C@@H](O)[C@@H]2[C@@H]3C(=O)N(Cc4ccc5c(c4)OCO5)C(=O)[C@@H]3CC[C@@H]12)OCc1ccccc1`, the composite z-score is 0.244 (inactive) in assay [1] and 0.0195 with XIP peptide (Xip251-270). In addition, the z-score in assay [2] is -1.1; in assay [3], -3.09 (inactive).

For the compound `C[C@]12CCC3c4ccc(OCC5CO5)cc4CCC3C1CC[C@@H]2O` (stereo not given in full), the composite z-score in assay [1] is 0.504 (inactive); in the assay on XIP peptide (Xip251-270), 0.0249. The z-score in assay [2] is 0.0788; in assay [3], -2.47 (inactive).

Consider `CCOC(=O)CCN1C(=O)[C@H]2[C@@H]3C(=CC[C@H]2C1=O)C(=O)[C@H]1O[C@H]1[C@H]3O`, for which the composite z-score in assay [1] was -0.0103 (inactive); with XIP peptide (Xip251-270), -0.465. Besides, the z-score in assay [2] was -1.5; in assay [3], -4.11 (inactive).

For the compound `CCOC(=O)[C@H](CC(C)C)NC(=O)CCC1CC(OC(=O)NCCc2ccc(F)cc2)CC2(CCCC(COC(=O)NCCOC)O2)O1` (stereo not given in full), the composite z-score in assay [1] is 0.0029 (inactive); in the assay with XIP peptide (Xip251-270), 0.39. The z-score in assay [2] was -1.9; in assay [3], -6.12 (inactive).

As for `C=CC[C@@H]1C=C[C@H](ON=C2C[C@@H](O)[C@@H](O)[C@@H]3[C@@H]4C(=O)N(CC)C(=O)[C@@H]4CC[C@@H]23)[C@@H](CO)O1`, the figures for the composite z-score (in assay [1]; with XIP peptide (Xip251-270)) were -0.192 (inactive) and -1.06, respectively. The values for the z-score in assay [2] and in assay [3] were -0.689 and 0.0713 (inactive), respectively.

As to `CC(CCN1CCCc2nc(C)c(C)cc21)=NOC[C@@H](C)[C@H](OCc1ccccc1)C(C)C`, the composite z-score in assay [1] was -0.563 (inactive); in the assay on XIP peptide (Xip251-270), 0.548. The results for the z-score in assay [2] and in assay [3] were -0.342 and -3.09 (inactive), respectively.

For the compound `CC(=O)OC[C@H]1O[C@H](CC=NO[C@@H](C)c2cn([C@H](CO)Cc3ccccc3)nn2)C=C[C@@H]1OC(C)=O`, the results for the composite z-score (in assay [1]; in the assay on XIP peptide (Xip251-270)) were -0.0018 (inactive) and 0.361, respectively. In addition, the figures for the z-score in assay [2] and in assay [3] were -1.13 and -0.583 (inactive), respectively.

As to `CCOC(=O)[C@H](Cc1ccccc1)NC(=O)CCC1CC(OC(=O)NCCc2ccc(F)cc2)CC2(CCCC(COC(=O)NCCC(C)C)O2)O1` (stereo not given in full), the composite z-score in assay [1] was 0.162 (inactive); with XIP peptide (Xip251-270) it was 0.657. In addition, the values for the z-score in assay [2] and in assay [3] were -1.66 and -4.45 (inactive), respectively.

For `CC(=O)OC[C@H]1O[C@H](CC=NOC[C@@H](O)COCc2ccco2)C=C[C@@H]1OC(C)=O`, the figures for the composite z-score (in assay [1]; in the assay on XIP peptide (Xip251-270)) were 0.084 (inactive) and 0.479, respectively. Further, the values for the z-score in assay [2] and in assay [3] were 0.466 and -0.226 (inactive), respectively.

Regarding `CCN1C(=O)[C@H]2[C@H]3[C@H](O)[C@H](O)CC(=NOCC[C@@H]4C=C[C@H](OC(C)=O)[C@@H](COC(C)=O)O4)[C@@H]3CC[C@H]2C1=O`, the composite z-score is 0.607 (inactive) in assay [1] and 0.529 in the assay on XIP peptide (Xip251-270). Moreover, the z-score in assay [2] was 0.145; in assay [3] it was -1.8 (inactive).

With `O=C1CCCC=C1C(O)C1CCCCC1` (stereo not given), the composite z-score in assay [1] is -0.459 (inactive); in the assay with XIP peptide (Xip251-270), -0.11. Also, the z-score in assay [2] is 0.247; in assay [3], -0.0768 (inactive).

`O=C1[C@H]2[C@H]3[C@H](O)[C@H](O)CC(=NOC[C@@H](O)COCc4ccco4)[C@@H]3CC[C@H]2C(=O)N1Cc1ccc2c(c1)OCO2`: the composite z-score was -0.0588 (inactive) in assay [1] and 0.265 in the assay with XIP peptide (Xip251-270). The z-score in assay [2] was 1.15; in assay [3], 0.263 (inactive).

For `COc1cccc([C@H]2Oc3ccc(OC)cc3C(=NOCC[C@@H]3C=C[C@H](OC(C)=O)[C@@H](COC(C)=O)O3)[C@@H]2O)c1`, the figures for the composite z-score (in assay [1]; in the assay on XIP peptide (Xip251-270)) were 0.451 (inactive) and 0.206, respectively. The z-score in assay [2] is 0.956; in assay [3], -5.39 (inactive).

Consider `CC1(C)O[C@H]2OC([C@H](O)CON3C(=O)c4ccccc4C3=O)[C@H](O)[C@H]2O1` (stereo not given in full), for which the composite z-score in assay [1] is -0.592 (inactive); in the assay with XIP peptide (Xip251-270), 0.291. Further, the z-score in assay [2] was 0.696; in assay [3], 0.366 (inactive).

In the case of `CC(C)CON=C1C[C@@H](O)[C@@H](O)[C@@H]2[C@@H]3C(=O)N(c4ccc(F)cc4F)C(=O)[C@@H]3CC[C@@H]12`, the composite z-score is 0.681 (inactive) in assay [1] and 0.218 with XIP peptide (Xip251-270). Further, the results for the z-score in assay [2] and in assay [3] were -1.66 and -0.567 (inactive), respectively.

On to `CCc1cc2c(nc1CC)CCN(CCC(C)=NO[C@@H]1O[C@H](COC(C)=O)[C@@H](OC(C)=O)[C@H](OC(C)=O)[C@H]1OC(C)=O)C2`, for which the figures for the composite z-score (in assay [1]; with XIP peptide (Xip251-270)) were 2.93 (inactive) and 0.719, respectively. For the same compound, the z-score in assay [2] was -1.62; in assay [3], -4.79 (inactive).

In the case of `CC(CCN1CCCc2nc(C)c(C)cc21)=NO[C@H](C)c1cn([C@H](CO)Cc2ccccc2)nn1`, the results for the composite z-score (in assay [1]; with XIP peptide (Xip251-270)) were -0.0325 (inactive) and 0.532, respectively. For the same compound, the z-score in assay [2] was -2.52; in assay [3], -7.43 (inactive).
